# Compounds with a hit are over-represented: about 6.5% of the library has one in this group of screens.
# VACV Venus inh = qHTS for Stage-Specific Inhibitors of Vaccinia Orthopoxvirus: Venus Reporter Primary qHTS; Vaccinia virus Venus reporter expression, fluorescence; Potency, µM (doses to about 36.5 µM), actives largely listed as inhibitors; actives 0.46% (n = 330,000); AID 720580, 2013; calls by dose curve; tested in A549 cells; note: nearly all actives have a fitted effect of over 30% in size
# VACV mCherry inh = qHTS for Stage-Specific Inhibitors of Vaccinia Orthopoxvirus: mCherry Reporter Primary qHTS; Vaccinia virus mCherry reporter infection, fluorescence; Potency, µM (highest dose often 36.5 µM), most hits filed as inhibitors; actives 0.63% (n = 310,000); AID 720579, 2013; calls by dose curve; tested in A549 cells; note: nearly all actives have a fitted effect of over 35% in size
# Marburg entry inh = qHTS for inhibitors of binding or entry into cells for Marburg Virus; Marburg virus pseudotyped entry inhibition, cell reporter; Potency, µM (top dose mostly 37.8 µM), most hits filed as inhibitors; actives 1.8% (n = 300,000); AID 540276, 2011; calls by dose curve; tested in HEK293 cells
# FMDV antiviral = High Throughput Screening for Foot and Mouth Disease Virus Antivirals; actives 1.2% (n = 410,000); Potency, µM (titrated, usually from 57.9 µM), usual class: inhibitors; FMDV antiviral cell-based qHTS; calls by dose curve; tested in HEK293T cells; note: read-out not given here; nearly all actives have a fitted effect of over 45% in size
# Lassa entry inh = qHTS for Inhibitors of binding or entry into cells for Lassa Virus; actives 1.2% (n = 300,000); AID 540256, 2011; Potency, µM (highest dose often 37.9 µM), usual class: inhibitors; Lassa virus pseudotype entry inhibition, cell reporter; calls by dose curve; tested in HEK293 cells; note: nearly all actives have a fitted effect of over 50% in size
# HCMV inh = qHTS Assay for inhibitors of the human cytomegalovirus (HCMV); HFF cells, HCMV-luciferase reporter, 72 h; hits give low values; activity change, negative = inhibition, % at 57.5 µM; actives 4.5% (n = 410,000); in the data active = activity change below about -60%; inconclusive = no clear call, values can overlap the other calls; inactive = above about -39%
#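 HFF cells seeded 16 h at 37C, treated with compounds, infected with luciferase-reporter HCMV at MOI 1 PFU/cell; luciferase read at 72 h post infection, normalized to buffer-only and Salinomycin controls.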
# Numbers stand for hits; – = inactive; ? = inconclusive; · = not tested or not shown; + = active, no number; [ ] = another dose, or the depositor's remark.
SMILES,VACV Venus inh,VACV mCherry inh,Marburg entry inh,FMDV antiviral,Lassa entry inh,HCMV inh
COc1ccc(C2COC(=O)C2=N)c(NC(=O)c2ccc(Cl)cc2)c1 (centres undefined),–,–,–,–,–,–
COc1cc(N(C)C)ccc1/C=C1\C=Cc2ccccc21,–,–,·,·,·,·
C/C(=N\NC(=S)Nc1ccc(C)cc1)c1cccc(N)c1,–,–,–,–,–,–
CCCCNC(=O)c1ccc(NS(=O)(=O)c2ccc3[nH]c(=O)[nH]c3c2)cc1,–,–,–,–,–,–
CCc1nnc(NC(=O)CSc2nnc(-c3ccccc3O)n2CC)s1,·,·,–,–,–,–
CCOc1ccc(CCN2C(=O)C(=O)N([C@@H](Cc3ccccc3)CN3CCC[C@H]3CN3C(=O)C(=O)NC[C@@H]3Cc3ccccc3)C[C@@H]2Cc2ccccc2)cc1,?,?,·,?,·,-65
CCC1=Nc2cc(C(=O)NC3CCCC3)ccc2Sc2ccc(Br)cc21,–[7.34 µM],–[7.34 µM],?,–,?,?
Cc1oc(-c2ccc(C(=O)NCCN(C)C)cc2)nc1CS(=O)(=O)c1ccccc1,–,–,·,–,?,-69.6
COc1ccc(/C=N/Nc2cc(N(C)C)nc(N(C)C)n2)cc1,–,–,4.47µM,?,?,–
CCOc1cc(CNCC2CCCO2)cc(Br)c1OCC(N)=O (centres undefined),·,·,?,–,–,-69
Cc1cccn2c(=O)c3cc(C(=O)NCCN4CCOCC4)c(=N)n(CCc4ccccc4)c3nc12,–,–,?,–,–,-85
CC1C(=O)N(Cc2cn(CC3CCCCC3)nn2)CCS(=O)(=O)N1Cc1ccc(-c2ccc(Cl)cc2)cc1 (centres undefined),11µM,?,·,?,·,·
Cc1ccc(S(=O)(=O)N(C)C)cc1-n1c(SCC(=O)Nc2ccccc2)nc2ccccc2c1=O,–,–,?,–,?,-71.8
O=C(NCCCCCCNC(=O)OCc1ccccc1)OCc1ccccc1,–,–,?,–,–,–
Cc1cc(N2CCN(C(=O)c3ccco3)CC2)nc(-c2ccccc2)n1,–,–,?,–,11µM,–
CCC(C)NC(=O)Cc1c(OC)ccc2cc(Br)ccc12 (centres undefined),·,·,·,–,·,–
Oc1ccc(N2CCN(c3ncnc4sc5c(c34)CCC5)CC2)cc1,–,?,?,?,–,-82.4
OC(c1ccccc1)(c1nc(-c2ccc3ccccc3c2)cs1)C(F)(F)F (centres undefined),–,–,·,–,·,-83.1
Cc1ccc(Cl)cc1N1CCN(CCNC(=O)Nc2ccc(Cl)cc2)CC1,–,–,?,?,–,-90
CCCC[C@]12Cc3cc(C#N)ccc3[C@H](O1)c1c(cc(C)n(Cc3ccccc3)c1=O)O2,·,·,–,·,·,·
COc1ccc2nc(C)cc(SCC(=O)N/N=C/c3cccc4ccccc34)c2c1,·,·,?,–,13µM,-68
CC(=O)Nc1ccc(-n2c(=O)c3ccccc3c3ccccc3c2=O)cc1,–,–,–,28.2µM,?,–
CCOC(=O)NN=C1C[C@@H](O)[C@@H](O)[C@@H]2[C@H]3C(=O)N([C@@H](C)c4ccccc4)C(=O)[C@@H]3CC[C@H]12,·,·,–,·,·,·
COC(=O)c1ccc(CN2C(=O)[C@]3(OCCC=C[C@@H]3C)c3ccccc32)cc1,·,·,–,·,·,·
Cc1cccc(NC(=O)/C(C#N)=C\c2cc(C)n(-c3ccc(C(=O)O)cc3)c2C)c1,–,–,·,–,·,-61
SMILES,VACV Venus inh,VACV mCherry inh,Marburg entry inh,FMDV antiviral,Lassa entry inh,HCMV inh
Cn1cc([N+](=O)[O-])c(C(=O)Nc2ccc(C3CCCCC3)cc2)n1,·,·,·,–,·,-100
CC(=O)c1ccc(N2CCN(C(=O)c3nn(Cc4ccccc4)c(=O)c4ccccc34)CC2)cc1,–,–,?,–,10µM,–
NC(=O)C1CCN(C(=O)CNC(=O)c2ccc(F)cc2)CC1,–,–,–,–,–,–
CN(C)c1ccc(-c2ccc(CCO)cc2)cc1,–,–,·,·,·,·
CCC(=O)Nc1ccc(SC#N)cc1C,–,–,–,·,–,–
NC(=S)NN=C1c2cc(S(=O)(=O)N3CCOCC3)ccc2-c2ccc(S(=O)(=O)N3CCOCC3)cc21,–,–,–,–,–,–
CCN(CC)S(=O)(=O)c1ccc(S(=O)(=O)Nc2c(C)nn(C)c2C)cc1,–,–,?,?,–,-73
Cc1ccc(CN(C(=O)COc2cccc([N+](=O)[O-])c2)c2ccccn2)cc1,–,–,?,–,–,–
O=C(Nc1ccc2c(c1)N(C1CCCC1)C(=O)c1ccccc1S2)c1ccccc1,–,–,·,–,2.82µM,-63.5
CCC[C@H](C)n1[nH]c(=O)cc1N,·,·,–,·,·,·
CO[C@H](C(=O)N(C)C[C@@H]1OCc2ccccc2-c2c(n(C)c3ccccc23)C(=O)N([C@H](C)CO)C[C@@H]1C)c1ccccc1,–,–,·,–,·,–
CCNC(=O)CSc1nnc(-c2cccc(S(=O)(=O)N(CC)CC)c2)n1CCc1ccccc1,·,·,–,–,–,–
Cc1nc2c(Br)cc(Br)cc2c(=O)n1-c1ccccc1NC1OCC(O)C(O)C1O (centres undefined),–,–,?,–,–,-77
O=S(=O)(c1cccc2cccnc12)N1CCc2ccccc21,–,·,–,–,–,-63
CC(=O)c1c2c(cc3c(N(C)C)cccc13)CC(CO)(CO)C2,·,·,·,·,·,–
CSc1nc2sc3c(c2c(=O)n1-c1ccccc1C)CCCC3,–,–,·,–,–,–
Cc1ccc(C(=O)NCC(=O)OCC(=O)c2cccc3ccccc23)cc1,–,–,·,·,·,·
Cc1nc2ccc(NC(=O)c3cccs3)cc2c(=O)n1Cc1ccc(Cl)cc1,?,11µM,?,·,?,-98
CCOC(=O)CN1C(=O)NC(c2ccc(Br)cc2)C(C(=O)OC)=C1C (centres undefined),·,·,–,·,·,·
NC(=S)N/N=C/c1ccc(OC(=O)c2cccnc2)cc1,·,·,·,–,·,–
O=C(NCCc1cccc(Cl)c1)c1ccc(OC2CCN(Cc3ccccn3)CC2)cc1,·,·,·,28µM,·,-71
O=C(CCl)c1ccc2c(c1)CCN2C(=O)C1CCCCC1,–,–,?,20µM,–,–
COc1cccc(CN2CCc3nc(N4CCN(c5ncccn5)CC4)ncc3C2)c1,?,?,·,?,–,?
C=CCN1C(=O)C(=O)N(CC(=O)NCC(=O)Nc2ccc(F)c(F)c2F)C1=O,·,·,·,–,·,–
O=C(O)c1ccc(Nc2c3ccccc3nc3ccccc23)cc1,–,–,–,–,–,–
C(=NNc1ccc2ccccc2n1)c1ccccn1,?,1.8µM,·,7.9µM,·,-101
CN1CCN(S(=O)(=O)c2ccc(N(C)Cc3ccc(C(F)(F)F)cc3)c([N+](=O)[O-])c2)CC1,?,–,10µM,?,?,?
COc1ccc(N2CCN(C(=O)c3ccc4c(c3)NC(=O)C(CSCc3ccccc3F)N4)CC2)cc1 (centres undefined),–,–,·,–,·,–
COc1ccc(CC(=O)Nc2cccc(SC)c2)cc1OC,–,–,?,?,?,-66.2
